# Screening data: PubChem, National Center for Advancing Translational Sciences (NCATS)
# HT1080 IDH1KD tx: qHTS for induction of synthetic lethality in tumor cells producing 2HG: qHTS for the HT-1080-IDH1KD cell line; Potency, µM (series often up to 46.1 µM), inactives show top-dose activity, negative = toxicity, usual class: cytotoxic; AID 686971, 2013; HT-1080 IDH1 knockdown viability, ATP luminescence, 48 h; actives 2% (n = 360,000);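 further: potency means the concentration at half of the fitted maximal effect; 0% = DMSO wells and -100% = cell-free medium wells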
#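 CellTiter-Glo luminescence after 48 h compound exposure at 37 degrees C of IDH1-knockdown HT-1080 cells in 5% FBS RPMI. %Activity scaled between DMSO wells and cell-free media wells, with curves fitted and assigned curve classes.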
# ELG1 DNA repair: qHTS screen for small molecules that inhibit ELG1-dependent DNA repair in human embryonic kidney (HEK293T) cells expressing luciferase-tagged ELG1; HEK293T ELG1-luciferase reporter, luminescence, 16 h; DNA damage induced by 5-fluorouridine; actives 2.3% (n = 330,000); Potency, µM (highest dose often 46.1 µM), for the others: at the top dose activity change, negative = inhibition, hits mostly inhibitors; further: potency means the concentration at half of the fitted maximal effect; nearly all actives have a fitted effect of over 55% in size
#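 Overnight (16 hr) co-exposure of 2,000 cells/well to 5-fluorouridine and compound at 37 °C preceded detection. Luciferase was quantified via ONE-Glo luminescence; loss of signal denotes inhibition.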
# IL1B secr inh: qHTS for Inhibitors of Inflammasome Signaling: IL-1-beta AlphaLISA Primary Screen | activity change, % at 57.5 µM | actives 4.7% (n = 360,000) | THP-1 LPS/ATP IL-1B secretion, AlphaLISA, 16 h; hits give low values | AID 743279, 2014; in the data active means activity change below about -50%; inconclusive means mostly about -30% to -49%
#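 THP-1 cells pretreated 1 hr with compounds (up to 57.5 uM final), then stimulated with LPS (250 ng/mL final) plus ATP (1.25 mM final); secreted IL-1B measured by AlphaLISA after 16 hr, decreased signal indicating inhibition.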
# DT40 TDP1 CPT: qHTS for Inhibitors of human tyrosyl-DNA phosphodiesterase 1 (TDP1): qHTS in cells in presence of CPT. chicken DT40 Tdp1-/-;hTDP1 cells + 20 nM CPT, ATP luminescence, 48 h. Potency, µM (doses to about 46.2 µM), for the others: at the top dose activity change, negative = growth inhibition, usual class: inhibitors. actives 12% (n = 420,000); further: potency means the concentration at half of the fitted maximal effect; nearly all actives have a fitted effect of over 55% in size
#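 Chicken DT40 Tdp1-/- cells stably complemented with human TDP1 were seeded at 400 cells/well in medium containing 20 nM camptothecin, exposed to pin-transferred compounds, and grown at 37 °C for at least 48 hr. Viability was read as ATP luminescence.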
# TDP1 cell noCPT: qHTS for Inhibitors of human tyrosyl-DNA phosphodiesterase 1 (TDP1): qHTS in cells in absence of CPT | actives 15% (n = 420,000) | DT40 Tdp1-/- hTDP1 cells, no CPT, ATP luminescence, 48 h | Potency, µM (highest dose often 46.2 µM), inactives show top-dose activity change, negative = growth inhibition, most hits filed as inhibitors; further: potency means the concentration at half of the fitted maximal effect; nearly all actives have a fitted effect of over 55% in size
#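 Chicken DT40 Tdp1-/- cells complemented with human TDP1, screened without camptothecin (DMSO vehicle only), 400 cells/well. Compounds pin-transferred, cells incubated at 37 °C for at least 48 hr. Growth read as ATP-dependent luminescence (CellTiter-Glo, 30 min at RT).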
# HT1080NT lethal: qHTS for induction of synthetic lethality in tumor cells producing 2HG: qHTS for the HT-1080-NT fibrosarcoma cell line. HT-1080-NT fibrosarcoma viability, CellTiter-Glo ATP luminescence, 48 h. Potency, µM (titrated, usually from 46.1 µM), for inactives: at the top dose activity, negative = less viability, hits mostly cytotoxic. actives 1.6% (n = 360,000). AID 686970, 2013;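 further: NT is the 2HG producing partner of a matched IDH1 knockdown line; potency means the concentration at half of the fitted maximal effect; 0% = DMSO-treated cells and -100% = media-only wells without cells; nearly all actives have a fitted effect of over 55% in size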
#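 Read-out is CellTiter-Glo luminescence after 10 minutes at room temperature, following 48 hours' compound treatment of HT-1080-NT cells (750 cells/well, RPMI, 5% FBS, 37 degrees C).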
# Active calls of the source: *; i = inactive; ? = inconclusive; . = not tested or not shown; [ ] = dose if it differs, or a comment. Sampled rows, rich in hits. Any-hit rate of the full collection: about 19%. Unless noted, the call rests on the fitted dose curve; in most records, active means well fitted curve in the direction sought with a large enough effect; inconclusive means small, poorly fitted or top-dose-only effect, or another doubt; inactive means no such curve, though single readings can be large; an effect the other way counts as inactive or inconclusive. Unless noted, on the % scale 0 is the no-effect control and ±100 the full control effect.
SMILES,HT1080 IDH1KD tx,ELG1 DNA repair,IL1B secr inh,DT40 TDP1 CPT,TDP1 cell noCPT,HT1080NT lethal
O=C(c1ccc(Cl)s1)N1CCN(c2ncccn2)CC1,11%,-6%,-2,-26%,?,15%
O=C(Cn1c(=O)oc2cc(S(=O)(=O)NCc3ccccc3)ccc21)N(CCO)Cc1ccccc1,.,.,.,?,15µM*,.
COc1ccc(OC)c(N(CC(=O)N2CCN(c3cc(Cl)ccc3C)CC2)S(C)(=O)=O)c1,?,-25%,-29,15µM*,?,?
CCOC(=O)c1sc(=S)n(-c2ccccc2OC)c1N,0%[9.24 µM],3%,8,?,23µM*,0%
CCn1ccc(C(=O)Nc2c(C)nn(Cc3c(F)c(F)c(F)c(F)c3F)c2C)n1,-1%,-5%,24,?,16µM*,-3%
Cc1nc(N2CCN(c3ccccn3)CC2)c2c(C)c(C(=O)N3CCN(c4cccc(Cl)c4)CC3)sc2n1,-17%,12µM*,-5,15µM*,21µM*,0%
COc1ccc(C(=O)C2CCCN(Cc3cccn3-c3ccc(Cl)cn3)C2)c(OC)c1 (configuration not stated),18µM*,-25%,.,13µM*,21µM*,16µM*
CN(C)N=Nc1ccc(-c2cn(Cc3ccccc3)cn2)cc1,-20%,?,-18,0%,26µM*,-25%
CCNC(=O)c1cc2c(c(-c3cccc(-c4cccc(C(=O)N(C)C)c4)c3)n1)[C@H](CCO)N(S(=O)C(C)(C)C)C2 (some centres not stated),3%,.,0,-5%,?,1%
O=C(CSc1nc(=O)n(Cc2ccco2)c2c1CCC2)Nc1cccc(F)c1,.,.,.,?,-20%,.
O=C(NCc1nc2ccccc2[nH]1)C1=C[C@H](c2ccc3c(c2)OCO3)C[C@H](OCc2ccc(CO)cc2)O1,-1%,?,-7,?,?,-2%
COc1ncc2nc(C)c(=O)n(Cc3cccs3)c2n1,.,.,.,13%,?,.
CCc1nc2c(OCc3ccc(C#N)cc3)cccn2c1N(C)C(=O)c1cccs1,-4%,.,-19,-13%,-21%,2%
CC1=C([N+](=O)[O-])C(c2ccc(Cl)cc2)NC(=O)N1 (configuration not stated),-13%,-6%,8,7%,-4%,-5%
CN(C(=O)COC(=O)c1ccc(F)c(S(=O)(=O)N2CCOCC2)c1)C1CCS(=O)(=O)C1 (configuration not stated),?,17%,15,-5%,1%,22%
CC(C)(C)OC(=O)NCCCCCNC(=O)c1[nH]cnc1C(=O)Nc1cc(Br)ccc1F,12%,.,-14,12µM*,5.8µM*,7%
CN(C)S(=O)(=O)N1CCCC(C(=O)c2ccc(C(F)(F)F)cc2)C1 (configuration not stated),-6%,?,-8,-20%,?,-7%
N=C1c2ccccc2CN1NC(=O)CC12CC3CC(CC(C3)C1)C2,6%,11%,-22,?,?,2%
COc1ccccc1C(=O)Nc1nc2ccc(S(C)(=O)=O)cc2s1,-11%,6%,10,?,?,1%
Cc1cc(C(=O)N2CCCC(C(=O)c3ccc(Oc4ccccc4)cc3)C2)n[nH]1 (configuration not stated),-16%,?,?,21µM*,13µM*,-14%
COc1ccc(C(=O)NCC2Cc3c(F)ccc(-c4nc(C)cnc4C)c3O2)cc1F (configuration not stated),.,.,.,-2%[9.04 µM],-25%,.
CCCCCCCC[n+]1c(C)n(-c2ccccc2)c2ccc(NC(C)=O)cc21,-30%,?,-103*,0.41µM*,0.82µM*,-17%
CC1CC(NC(=O)c2c(O)nc3sccn3c2=O)CC(C)(C)C1 (configuration not stated),-24%,12%,56,?,?,-19%
Cc1cc(C)nc(/N=C(/NC(=O)Nc2cccc(Cl)c2)Nc2ccccc2)n1,13%,-17%,-1,?,18µM*,2%
CNc1ncncc1-c1ccc(C(=O)N(C)C)cc1,.,.,.,-3%,-1%,.
SMILES,HT1080 IDH1KD tx,ELG1 DNA repair,IL1B secr inh,DT40 TDP1 CPT,TDP1 cell noCPT,HT1080NT lethal
CC(=O)N1CCN(c2ccc(NC(=O)c3ccc4c(c3)OCCO4)cc2Cl)CC1,-20%,?,-88*,?,?,-21%
O=C(COC(=O)c1ccc(Cl)nc1)Nc1cc(S(=O)(=O)N2CCCCC2)ccc1Cl,0%,4%,23,18µM*,?,4%
COc1ccc(N(CC(C)C)S(=O)(=O)c2nnc(NC(=O)c3cccs3)s2)cc1,.,.,.,?,21µM*,.
Cc1ccc(OCC(=O)c2cc(C)n(CC(F)(F)F)c2C)c([N+](=O)[O-])n1,?,-1%,13,-1%,?,-9%
CCN(c1ccccc1)S(=O)(=O)c1ccc(Cl)nc1,10%,6%,0,-14%,?,24%
CC(=O)c1ccc(-c2ccc([C@H]3[C@H]4C=CC[C@@H](C)[C@@H]4C(=O)N3Cc3ccccc3)c(F)c2)cc1,?,?,-4,13µM*,13µM*,?
COc1ccc(Br)cc1/C=N/NC(=O)CNC(=O)/C=C/c1ccccc1,?,2%,89,16µM*,13µM*,?
Oc1ccc(C[C@H]2CNC(=S)N2C[C@H]2CCCN2C[C@H](Cc2ccccc2)N2C[C@H](Cc3ccc(O)cc3)N(CCc3ccccc3)C2=S)cc1,18µM*,.,?,7.3µM*,4.1µM*,15µM*
